# Where “and” joins values, the source holds several entries; their conditions need not be identical. Equal entries are not always repeated. Results filed as inconclusive are left out. A call without a number means that no potency is given here. Calls of active or inactive are those of the source. Calls follow the shape of the dose curve; as a rule, active = well fitted curve in the direction sought with a large enough effect; inconclusive = small, poorly fitted or top-dose-only effect, or another doubt; inactive = no such curve, though single readings can be large; an effect the other way counts as inactive or inconclusive.
# Key:
# [1] = Primary qHTS for inhibitors of nuclear receptor binding SET domain protein 2 (NSD2) in an isogenic RCH-ACV NSD2 p.E1099K mutant (9B) (AID 1645876); also: nearly all actives have a fitted effect of over 70% in size; also: potency is read from the fitted curve at half-maximal effect
# [2] = Primary qHTS for inhibitors of nuclear receptor binding SET domain protein 2 (NSD2) in an RCH-ACV wild type WT cells (2C) (AID 1645877); also: nearly all actives have a fitted effect of over 70% in size; also: potency is read from the fitted curve at half-maximal effect
# [3] = target: Glutathione peroxidase 1 (Homo sapiens) (UniProt P07203); assay: Primary qHTS Assay for Inhibitors of Recombinant Selenoprotein Glutathione Peroxidase 1 (GPX1) (AID 1845191); also: nearly all actives have a fitted effect of over 65% in size
# Chain of Glutathione peroxidase 1 (Homo sapiens) (P07203 whole entry, looked up): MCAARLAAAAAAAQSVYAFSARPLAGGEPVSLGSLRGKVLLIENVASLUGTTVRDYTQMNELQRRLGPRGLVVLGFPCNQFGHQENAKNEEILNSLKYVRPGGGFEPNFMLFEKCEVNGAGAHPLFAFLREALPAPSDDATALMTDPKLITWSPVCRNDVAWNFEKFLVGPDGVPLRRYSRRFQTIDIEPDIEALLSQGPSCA
# Summary of the method: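 GPX1 10 nM, GR 100 nM, GSH 1 mM, NADPH 0.5 mM, CHP 0.5 mM (final). 30-min cpd preincubation, RT. Ex340/Em450 read t=0, t=15 min.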
smiles,measurement,setting,value
CC(C)CC(=O)O[C@@H]1OC=C(CO[C@@H]2O[C@H](CO)[C@@H](O)[C@H](O)[C@H]2O)[C@H]2[C@@H]3O[C@H]3[C@@](O)(CO)[C@@H]12,Potency,[1],inactive
same,Potency,[2],inactive
same,Potency,[3],inactive
C[C@@H]1C[C@H]2O[C@@H]2/C=C\C=C\C(=O)Cc2c(Cl)c(O)cc(O)c2C(=O)O1,Potency,[1],488 nM (active) and 640 nM (active)
same,Potency,[2],275 nM (active) and 640 nM (active)
same,Potency,[3],inactive
C[C@@H]1O[C@@H](OC[C@H]2O[C@@H](Oc3cc(O)cc4c3C(=O)C(O)(Cc3ccc(O)cc3)O4)[C@H](O)[C@@H](O)[C@@H]2O)[C@H](O)[C@H](O)[C@H]1O (some centres not stated),Potency,[1],inactive
same,Potency,[2],inactive
same,Potency,[3],inactive
CC1=CC(=O)CC(C)(C)[C@H]1/C=C/C(CO)O[C@@H]1O[C@H](CO)[C@@H](O)[C@H](O)[C@H]1O (some centres not stated),Potency,[1],inactive
same,Potency,[2],inactive
same,Potency,[3],inactive
CC(=O)O[C@H]1[C@@H](O)[C@H](O[C@H]2[C@@H]3C=CO[C@@H](O[C@H]4O[C@@H](CO)[C@H](O)[C@@H](O)[C@@H]4O)[C@@H]3[C@@]3(CO)O[C@@H]23)O[C@@H](C)[C@@H]1OC(=O)/C=C/c1ccccc1,Potency,[1],inactive
same,Potency,[2],inactive
same,Potency,[3],inactive
CC1(C)CCCC2(C)C=C(C(=O)O)C(O)CC12 (configuration not stated),Potency,[1],inactive
same,Potency,[2],inactive
same,Potency,[3],inactive
C/C=C/C=C/C(O)=C1\C(O)=C(C)C(=O)[C@@]2(C)OC(=O)[C@@](C)(NC(=O)/C=C/C(=O)O)[C@@H]12,Potency,[1],inactive
same,Potency,[2],inactive
same,Potency,[3],inactive
CC1(C)CCCC2(C)C1CC=C1C(=O)OC(O)C12O (configuration not stated),Potency,[1],inactive
same,Potency,[2],inactive
same,Potency,[3],inactive
CC1C(OC(=O)c2ccccc2)C(O)C2C(C(=O)O)=COC(OC3OC(CO)C(O)C(O)C3O)C12 (configuration not stated),Potency,[1],inactive
same,Potency,[2],inactive
same,Potency,[3],inactive
CC(C)C[C@H](CC(=O)NO)C(=O)N[C@H](C(=O)N[C@@H](C)C(=O)NCCN)C(C)(C)C,"activity change, negative = viability loss",[1],-8.25% [at 9.23 µM] (inactive)
same,"activity change, negative = cell killing",[2],-8.71% [at 9.23 µM] (inactive)
same,"activity, negative = inhibition",[3],-2.8% [at 9.52 µM] (inactive)
CC1=C(C(=O)O)/C(=C\CO[C@@H]2O[C@H](CO)[C@@H](O)[C@H](O)[C@H]2O)C(OC(=O)/C=C/c2ccc(O)cc2)C1 (some centres not stated),Potency,[1],inactive
same,Potency,[2],inactive
same,Potency,[3],inactive
CC(C)=CCC/C(C)=C/CO[C@@H]1O[C@H](CO)[C@@H](O)[C@H](O)[C@H]1O,Potency,[1],inactive
same,Potency,[2],inactive
same,Potency,[3],inactive
CC1C(=O)OCC2=CCN3CCC(OC(=O)C(C)(O)C1(C)O)C23 (configuration not stated),Potency,[1],inactive
same,Potency,[2],inactive
same,Potency,[3],inactive
NC(=O)[C@H]1CCS[C@@H]2C[C@]3(CCCN3C(=O)Cc3ccc(NC(=O)COc4ccc(Cl)cc4Cl)cc3)C(=O)N12,Potency,[1],7.42 µM (active)
same,Potency,[2],5.25 µM (active)
same,Potency,[3],inactive
O=C(O)Cc1cn(C2OCC(O)C(O)C2O[C@@H]2O[C@H](CO)[C@@H](O)[C@H](O)[C@H]2O)c2ccccc12 (some centres not stated),Potency,[1],inactive
same,Potency,[2],inactive
same,Potency,[3],inactive
CN[C@@H]1[C@H](O[C@H]2[C@H](O[C@@H]3[C@@H](O)[C@H](O)[C@@H](N=C(N)N)[C@H](O)[C@H]3N=C(N)N)O[C@@H](C)[C@]2(O)C=O)O[C@@H](CO)[C@H](O)[C@H]1O,Potency,[1],inactive
same,Potency,[2],inactive
same,Potency,[3],inactive
C=C(C)C(=O)O[C@H]1CC2=CC(C/C(C)=C\[C@H]3OC(=O)C(=C)[C@H]13)OC2=O (some centres not stated),Potency,[1],5.05 µM (active)
same,Potency,[2],3.58 µM (active)
same,Potency,[3],inactive
CC(C)(C)C(=O)CN1C(=O)[C@H](NC(=O)Nc2cccc(C(=O)O)c2)CN(C2CCCCC2)c2ccccc21,Potency,[1],inactive
same,Potency,[2],inactive
same,Potency,[3],inactive
CCCOc1ccc(-c2nc(OC)c3ccccc3n2)cc1,Potency,[1],inactive
same,Potency,[2],inactive
same,Potency,[3],inactive
COC(=O)CCc1cc2ccoc2c(OC)c1O[C@@H]1O[C@H](CO)[C@@H](O)[C@H](O)[C@H]1O,Potency,[1],inactive
same,Potency,[2],inactive
same,Potency,[3],inactive
Cc1ccccc1CN1C2=NCCN2C(=O)C2=C1CCN(Cc1ccccc1)C2,Potency,[1],inactive
same,Potency,[2],inactive
same,Potency,[3],inactive
COc1cc(-c2ncn(/C=C\C(=O)OC(C)C)n2)cc(C(F)(F)F)c1,Potency,[1],0.129 µM (active)
same,Potency,[2],0.129 µM (active)
same,Potency,[3],inactive
COc1ccc(C(O)C(C)OC2OC(CO)C(O)C(O)C2O)cc1 (configuration not stated),Potency,[1],inactive
same,Potency,[2],inactive
same,Potency,[3],inactive
COC1CC(O[C@H]2CC[C@@]3(C)C(=CC[C@]4(O)C3[C@H](OC(C)=O)[C@@H](OC(=O)c3ccccc3)[C@]3(C)[C@@H](C(C)=O)CC[C@@]34O)C2)OC(C)C1OC1CC(OC)C(OC2CC(OC)C(OC3OC(C)C(OC4OC(CO)C(O)C(O)C4O)C(OC)C3O)C(C)O2)C(C)O1 (some centres not stated),"activity change, negative = viability loss",[1],-11.2% [at 9.23 µM] (inactive)
same,"activity change, negative = cell killing",[2],-8.43% [at 9.23 µM] (inactive)
same,outcome,[3],inactive [at 9.52 µM]

# From PubChem BioAssay (NCATS)
